Assay results published in the supplement of paper PMC10670038.
Structures can show the parent of a compound that is named as a salt. ± gives the standard deviation of the averaged measurements. The full ranking holds about 2,000 compounds; the median of “relative cell viability vs DMSO, compound alone” is about 1.1, and the lowest 2% start at about 0.29. The list comes from a sample in which the lowest values are over-represented; it also holds similar structures and randomly drawn compounds.

test system: TE10; assay: relative cell viability vs DMSO, compound alone (fraction); TE10 is an esophageal squamous carcinoma line; higher = less cytotoxic; conditions: 2 µM; 48 h
Procedure: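 TE10 ESCC cells (1,000/well, 384-well plates) were treated with Selleck bioactive library compounds at 2 uM alone for 48 h. Viability was read by CellTiter-Glo and expressed relative to DMSO wells. Two technical replicates (A, B).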

Row | Structure (SMILES) | relative cell viability
1 | O=C(O)c1ccccc1 [Benzoic Acid] | 1.09 ± 0.0064
2 | CN(NC(=O)CC(=O)NN(C)C(=S)c1ccccc1)C(=S)c1ccccc1 [Elesclomol (STA-4783)] | 0.181 ± 0.013
3 | O=C(O)CCNC(=O)c1ccccc1 [Betamipron] | 1.08 ± 0.022
4 | CC1(C)O[C@@H]2[C@@H](CO[C@@]3(COS(N)(=O)=O)OC(C)(C)O[C@@H]23)O1 [Topiramate] | 1.29 ± 0.052
5 | C[C@@H]1CN(CC(=O)Nc2ccc3c(c2)Cc2cccc(-c4cc(=O)cc(N5CCOCC5)o4)c2S3)C[C@H](C)O1 | 1.17 ± 0.021
6 | Cc1cc(C)cc(NC(=O)Cc2ccc(OC(C)(C)C(=O)O)cc2)c1 [Efaproxiral Sodium] | 1.11 ± 0.012
7 | O=C(Nc1cc(C(F)(F)F)cc(C(F)(F)F)c1)c1cc(Cl)ccc1O | 0.18 ± 0.0024
8 | CC(ONC(=O)c1cc(C(F)(F)F)cc(C(F)(F)F)c1)C(=O)Nc1ccc(Cl)cc1 (stereo not given) | 1.07 ± 0.024
9 | O=C(Nc1ccccc1)c1ccccc1O [Salicylanilide] | 1.07 ± 0.059
10 | C=CC(=O)Nc1cccc(Oc2nc(Nc3ccc(N4CCN(C)CC4)cc3)ncc2Cl)c1 | 0.758 ± 0.011
11 | C[C@H]1O[C@@H](O[C@H]2[C@@H](O)C[C@H](O[C@H]3[C@@H](O)C[C@H](O[C@H]4CC[C@@]5(C)[C@H](CC[C@@H]6[C@@H]5C[C@@H](O)[C@]5(C)[C@@H](C7=CC(=O)OC7)CC[C@]65O)C4)O[C@@H]3C)O[C@@H]2C)C[C@H](O)[C@@H]1O [Digoxin] | 0.603 ± 0.013
12 | Nc1nc(=O)n([C@@H]2CS[C@H](CO)O2)cc1F [Emtricitabine] | 1.06 ± 0.076
13 | CCn1c2ccccc2c2cc(Nc3ccnc(NCCCN4CCOCC4)n3)ccc21 | 1.2 ± 0.076
14 | Cc1c(CN2CCN(C(=O)[C@H](C)O)CC2)sc2c(N3CCOCC3)nc(-c3cnc(N)nc3)nc12 | 0.317 ± 0.021
15 | COc1ccc(-c2nc(N3CCOCC3)c3sc(CN(C)c4ncc(C(=O)NO)cn4)cc3n2)cn1 | 0.0746 ± 0.0025
16 | CS(=O)(=O)N1CCN(Cc2cc3nc(-c4cccc5[nH]ncc45)nc(N4CCOCC4)c3s2)CC1 | 0.483 ± 0.0077
17 | C[C@@H](Oc1ccc2[nH]nc(/C=C/c3cnn(CCO)c3)c2c1)c1c(Cl)cncc1Cl | 0.712 ± 0.01
18 | Cc1nc(Nc2n[nH]c3c2CN(C(=O)N[C@H](CN(C)C)c2ccccc2)C3(C)C)c2sccc2n1 | 0.789 ± 0.037
19 | COc1cccc2cc(-c3nc([C@H]4CC[C@H](C(=O)O)CC4)n4ncnc(N)c34)[nH]c12 | 0.667 ± 0.0089
20 | Cc1cc(N2CCOCC2)ccc1Nc1nc(NC2CCCCC2)c2[nH]cnc2n1 | 1.098 ± 0.0034
21 | Cc1cccc(CC(=O)N2CCc3c2ccc(-c2cn(C)c4ncnc(N)c24)c3F)n1 | 1.01 ± 0.047
22 | CCCCCCCCCCCCCCCC(=O)OCC(O)C1OC(=O)C(O)=C1O [L-Ascorbyl 6-palmitate] | 1.14 ± 0.031
23 | OCc1c[nH]c2ccccc12 [Indole-3-carbinol] | 1.14 ± 0.048
24 | O=C(O)CCCc1c[nH]c2ccccc12 [3-Indolebutyric acid (IBA)] | 1.1 ± 0.024
25 | O=C(/C=C/c1ccc(CN(CCO)CCc2c[nH]c3ccccc23)cc1)NO [LAQ824 (Dacinostat)] | 0.0682 ± 0.006
26 | CCc1c(O)cc(O)c(C(=O)c2ccc(OCCN3CCOCC3)c(OC)c2)c1CC(=O)N(CCOC)CCOC | 0.546 ± 0.009
27 | CC(C)/N=c1\cc2n(-c3ccc(Cl)cc3)c3ccccc3nc-2cc1Nc1ccc(Cl)cc1 [Clofazimine] | 0.929 ± 0.062

Row | Structure (SMILES) | relative cell viability
28 | CC(C)CC(N)=O [Isovaleramide] | 1.1 ± 0.057
29 | CN1CCc2c(c3ccccc3n2Cc2ccc(C(=O)NO)cc2)C1 [Tubastatin A HCl] | 0.9558 ± 0.0063
30 | Cn1cc(CNCC2CCN(c3ncc(C(=O)NO)cn3)CC2)c2ccccc21 | 0.078 ± 0.0008
31 | COc1cc(C(=O)NS(=O)(=O)c2ccccc2C)ccc1Cc1cn(C)c2ccc(NC(=O)OC3CCCC3)cc12 [Zafirlukast] | 1.03 ± 0.033
32 | CN1CCc2c(c3ccccc3n2Cc2ccc(C(=O)NO)cc2)C1 [Tubastatin A] | 1.14 ± 0.023
33 | CCOc1ccc2nc3cc(N)ccc3c(N)c2c1 [Ethacridine lactate monohydrate] | 1.033 ± 0.0023
34 | CCN(CC)CCCCNc1ncc2cc(-c3cc(OC)cc(OC)c3)c(NC(=O)NC(C)(C)C)nc2n1 | 1.23 ± 0.029
35 | NC1CC1c1ccc(-c2cccc(O)c2)cc1 (stereo not given) | 1.09 ± 0.03
36 | N[C@@H]1CCCN(c2c(/C=C3\SC(=O)NC3=O)cccc2-c2ccccc2)C1 | 1.03 ± 0.047
37 | CN(C)c1cccc(-c2c3c(=O)n(-c4ccccc4Cl)[nH]c3cc(=O)n2C)c1 | 0.959 ± 0.036
38 | CC(C)C[C@H](NC(=O)CNC(=O)c1cc(Cl)ccc1Cl)B(O)O | 0.341 ± 0.023
39 | CC(C)C[C@H](NC(=O)[C@H](Cc1ccccc1)NC(=O)c1cnccn1)B(O)O [Bortezomib (PS-341)] | 0.09 ± 0.011
40 | CC(C)C[C@H](NC(=O)[C@@H](NC(=O)c1cccc(-c2ccccc2)n1)[C@@H](C)O)B(O)O | 0.0932 ± 0.003
41 | CNC(=O)[C@H](Cc1ccccc1)NC(=O)[C@H](CC(C)C)[C@H](CSc1cccs1)C(=O)NO [Batimastat (BB-94)] | 0.884 ± 0.076
42 | Nc1ccccc1NC(=O)c1cnccn1 | 1.11 ± 0.037
43 | Cc1cc2c(cc1CC(=O)c1sccc1S(=O)(=O)Nc1onc(C)c1Cl)OCO2 [Sitaxentan sodium] | 1.06 ± 0.022
44 | CC(C)(O)CC(=O)NCCn1ccc2ncnc(Nc3ccc(Oc4cccc(C(F)(F)F)c4)c(Cl)c3)c21 | 1.17 ± 0.07
45 | Oc1ccc(Nc2nc(-c3ccc(Cl)cc3)cs2)cc1 | 1.11 ± 0.019
46 | COc1cc(C=O)ccc1O [Vanillin] | 1.11 ± 0.027
47 | Cc1cc(Nc2cc(N3CCN(C)CC3)nc(/C=C/c3ccccc3)n2)n[nH]1 | 0.856 ± 0.03
48 | Cc1cc(Nc2cc(N3CCN(C)CC3)nc(/C=C/c3ccccc3)n2)n[nH]1 [ENMD-2076 L-(+)-Tartaric acid] | 0.808 ± 0.069
49 | Cc1cc(C)nc(NS(=O)(=O)c2ccc(N)cc2)n1 [Sulfamethazine] | 1.1 ± 0.044
50 | COCCCC/C(=N\OCCN)c1ccc(C(F)(F)F)cc1 [Fluvoxamine maleate] | 1.21 ± 0.041
51 | COC(=O)[C@]12CCC(C)(C)C[C@H]1[C@H]1C(=O)C=C3[C@@]4(C)C=C(C#N)C(=O)C(C)(C)[C@@H]4CC[C@@]3(C)[C@]1(C)CC2 [Bardoxolone Methyl] | 0.272 ± 0.0085
52 | CC1(C)CC[C@]2(NC(=O)C(C)(F)F)CC[C@]3(C)[C@H](C(=O)C=C4[C@@]5(C)C=C(C#N)C(=O)C(C)(C)[C@@H]5CC[C@]43C)[C@@H]2C1 [Omaveloxolone (RTA-408)] | 0.59 ± 0.032
53 | N#Cc1ccc(-c2csc(NN=C3CCCC3)n2)cc1 [Remodelin] | 1.121 ± 0.0093
54 | COc1cc2ncnc(Nc3ccc(Cl)cc3F)c2cc1OC | 0.999 ± 0.16

Row | Structure (SMILES) | relative cell viability
55 | NC(=O)Nc1sc(-c2ccc(F)cc2)cc1C(N)=O | 0.98 ± 0.072
56 | NC(=O)Nc1cc(-c2cccc(F)c2)sc1C(=O)N[C@H]1CCCNC1 | 0.259 ± 0.021
57 | COc1cc(C(=O)NC2CCCNC2)cc(OC)c1OC (stereo not given) [Troxipide] | 1.13 ± 0.016
58 | C[N+](C)(C)C[C@H](O)CC(=O)[O-] [L-carnitine] | 1.04 ± 0.016
59 | NC(=O)N1CCC(CC(=O)N2CCC([C@H]3c4ncc(Br)cc4CCc4cc(Cl)cc(Br)c43)CC2)CC1 [Lonafarnib] | 1.06 ± 0.049
60 | CNC[C@H](O)[C@@H](O)[C@H](O)[C@H](O)CO [Meglumine] | 1.008 ± 0.0073
61 | COc1ccc(-c2ccc3ncc4c(c3c2)n(-c2ccc(N3CCNCC3)c(C(F)(F)F)c2)c(=O)n4C)cn1 | 0.0662 ± 0.0018
62 | Nc1ccc(-c2ccc3ncc4ccc(=O)n(-c5cccc(C(F)(F)F)c5)c4c3c2)cn1 [Torin 2] | 0.378 ± 0.014
63 | COc1cc(-c2cc(-c3ccc(N4CCNCC4)cc3)cnc2C)cc(OC)c1OC | 1.16 ± 0.019
64 | COc1cc(-c2cc(-c3cccc(O)c3)cnc2N)cc(OC)c1OC | 1.21 ± 0.0055
65 | COc1ccc(COc2cc3oc(=O)c4cc(C(C)O)ccc4c3cc2OC)cc1 (stereo not given) [Palomid 529 (P529)] | 1.14 ± 0.025
66 | COCCOC(=O)C1=C(C)NC(C)=C(C(=O)OC/C=C/c2ccccc2)C1c1cccc([N+](=O)[O-])c1 (stereo not given) [Cilnidipine] | 1.15 ± 0.055
67 | NCCCC[C@@H]1NC(=O)[C@@H](Cc2ccccc2)NC(=O)[C@H](CC(=O)O)NC(=O)CNC(=O)[C@H](CCCN=C(N)N)NC1=O [Cyclo (-RGDfK)] | 1.1 ± 0.024
68 | CC(C)[C@H](C(=O)Nc1ccc(C(=O)NO)cc1)c1ccccc1 | 0.221 ± 0.015
69 | CC(=O)Nc1ccc(C(=O)Nc2ccccc2N)cc1 [CI994 (Tacedinaline)] | 1 ± 0.017
70 | CCCCN(Cc1ccc(C(=O)NO)cc1)C(=O)Nc1ccccc1 [Nexturastat A] | 0.716 ± 0.074
71 | O=C(NC[C@H]1CN(c2ccc(N3CCOCC3=O)cc2)C(=O)O1)c1ccc(Cl)s1 [Rivaroxaban] | 1.04 ± 0.076
72 | C[C@]12CCC3=C4CCC(=O)C=C4CC[C@H]3[C@@H]1CC[C@@]2(O)CC#N [Dienogest] | 1.19 ± 0.024
73 | c1cc(-c2cnn3cc(-c4ccc(N5CCNCC5)cc4)cnc23)c2cccnc2c1 | 0.0982 ± 0.0034
74 | CC(C)Oc1ccc(-c2cnc3c(-c4ccnc5ccccc45)cnn3c2)cc1 | 1.19 ± 0.027
75 | COc1ccc(-c2cnc3c(-c4cccc5ncccc45)cnn3c2)cc1 | 1.171 ± 0.0012
76 | COC(=O)c1ccc2c(c1)nc(NC(=O)c1ccccc1)n2CCCc1ccccc1 | 0.777 ± 0.0059
77 | O=C(c1ccc(Nc2nccc(-c3cc4ccccc4s3)n2)cc1)N1CCC(N2CCCC2)CC1 [IKK-16 (IKK Inhibitor VII)] | 1.03 ± 0.02
78 | CN1CC[C@H](c2c(O)cc(O)c3c(=O)cc(-c4ccccc4Cl)oc23)[C@H](O)C1 [Flavopiridol (Alvocidib)] | 0.228 ± 0.055
79 | CN1CC[C@@H](c2c(O)cc(O)c3c(=O)cc(-c4ccccc4Cl)oc23)[C@@H]1CO | 0.501 ± 0.008
80 | CN1CC[C@H](c2c(O)cc(O)c3c(=O)cc(-c4ccccc4Cl)oc23)[C@H](O)C1 [Flavopiridol HCl] | 0.293 ± 0.03
